# The full data set covers some 7,900 targets. This sample favours those with a hit. About 0.6% of all pairs of compound and target were hits. Unmarked numbers belong to inactive results.
# Tests used:
# Test in all cases: log2 fold change, soluble protein after heating vs DMSO (PISA); higher = thermal stabilisation; K562 cells, 10 uM, 30 min; active = over 0.2 and 3.5 SD of the protein, either way, in both replicates (recomputed)
# [1] = compound: NC(=O)Nc1cc(-c2cccc(F)c2)sc1C(=O)N[C@H]1CCCNC1
# How it was run: (§1)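 For each measurement, 10 μM compound was applied for 30 min to K562 cells at 2×10^6 cells/mL. Aliquots were heated for 3 min across 48°C-58°C, pooled, and extracted in PBS with 0.5% NP-40 at 4°C; the supernatant after 21,000xg for 90 min was soluble protein. This was quantified by TMTpro 16plex LC-MS/MS with channel sums equalised, and thermal stability was reported relative to control samples from duplicates, on a log2 fold-change scale.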
# [2] = compound: NC(=O)c1cnc(N[C@@H]2CCCC[C@@H]2N)nc1Nc1cccc(-n2nccn2)c1
# How it was run: as §1
# [3] = compound: NCC(=O)Nc1ccc(-n2nc(C(F)(F)F)cc2-c2ccc3c(ccc4ccccc43)c2)cc1
# How it was run: as §1
# entinostat = compound: Nc1ccccc1NC(=O)c1ccc(CNC(=O)OCc2cccnc2)cc1 [entinostat]
# How it was run: as §1
# vorinostat = compound: O=C(CCCCCCC(=O)Nc1ccccc1)NO [vorinostat]
# How it was run: as §1
# [4] = compound: NC1(c2ccc(-c3nc4ccn5c(=O)[nH]nc5c4cc3-c3ccccc3)cc2)CCC1
# How it was run: as §1
# citarinostat = compound: O=C(CCCCCCNC(=O)c1cnc(N(c2ccccc2)c2ccccc2Cl)nc1)NO [citarinostat]
# How it was run: as §1
# silmitasertib = compound: O=C(O)c1ccc2c(c1)nc(Nc1cccc(Cl)c1)c1ccncc12 [silmitasertib]
# How it was run: as §1
# [5] = compound: O=C1NC(=O)C(c2cnc3ccccn23)=C1c1cn2c3c(cc(F)cc13)CN(C(=O)N1CCCCC1)CC2
# How it was run: as §1
# [6] = compound: c1cc(OCCN2CCCCC2)cc(-c2n[nH]c3ccc(-c4nnc[nH]4)cc23)c1
# How it was run: as §1
# entospletinib = compound: c1cn2cc(-c3ccc4cn[nH]c4c3)nc(Nc3ccc(N4CCOCC4)cc3)c2n1 [entospletinib]
# How it was run: as §1
# Sequence of UniProt Q14061 (Q14061 whole entry, looked up): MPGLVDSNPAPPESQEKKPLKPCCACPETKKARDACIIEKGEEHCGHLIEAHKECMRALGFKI
# Sequence of UniProt Q9UHN6 (Q9UHN6 whole entry, looked up): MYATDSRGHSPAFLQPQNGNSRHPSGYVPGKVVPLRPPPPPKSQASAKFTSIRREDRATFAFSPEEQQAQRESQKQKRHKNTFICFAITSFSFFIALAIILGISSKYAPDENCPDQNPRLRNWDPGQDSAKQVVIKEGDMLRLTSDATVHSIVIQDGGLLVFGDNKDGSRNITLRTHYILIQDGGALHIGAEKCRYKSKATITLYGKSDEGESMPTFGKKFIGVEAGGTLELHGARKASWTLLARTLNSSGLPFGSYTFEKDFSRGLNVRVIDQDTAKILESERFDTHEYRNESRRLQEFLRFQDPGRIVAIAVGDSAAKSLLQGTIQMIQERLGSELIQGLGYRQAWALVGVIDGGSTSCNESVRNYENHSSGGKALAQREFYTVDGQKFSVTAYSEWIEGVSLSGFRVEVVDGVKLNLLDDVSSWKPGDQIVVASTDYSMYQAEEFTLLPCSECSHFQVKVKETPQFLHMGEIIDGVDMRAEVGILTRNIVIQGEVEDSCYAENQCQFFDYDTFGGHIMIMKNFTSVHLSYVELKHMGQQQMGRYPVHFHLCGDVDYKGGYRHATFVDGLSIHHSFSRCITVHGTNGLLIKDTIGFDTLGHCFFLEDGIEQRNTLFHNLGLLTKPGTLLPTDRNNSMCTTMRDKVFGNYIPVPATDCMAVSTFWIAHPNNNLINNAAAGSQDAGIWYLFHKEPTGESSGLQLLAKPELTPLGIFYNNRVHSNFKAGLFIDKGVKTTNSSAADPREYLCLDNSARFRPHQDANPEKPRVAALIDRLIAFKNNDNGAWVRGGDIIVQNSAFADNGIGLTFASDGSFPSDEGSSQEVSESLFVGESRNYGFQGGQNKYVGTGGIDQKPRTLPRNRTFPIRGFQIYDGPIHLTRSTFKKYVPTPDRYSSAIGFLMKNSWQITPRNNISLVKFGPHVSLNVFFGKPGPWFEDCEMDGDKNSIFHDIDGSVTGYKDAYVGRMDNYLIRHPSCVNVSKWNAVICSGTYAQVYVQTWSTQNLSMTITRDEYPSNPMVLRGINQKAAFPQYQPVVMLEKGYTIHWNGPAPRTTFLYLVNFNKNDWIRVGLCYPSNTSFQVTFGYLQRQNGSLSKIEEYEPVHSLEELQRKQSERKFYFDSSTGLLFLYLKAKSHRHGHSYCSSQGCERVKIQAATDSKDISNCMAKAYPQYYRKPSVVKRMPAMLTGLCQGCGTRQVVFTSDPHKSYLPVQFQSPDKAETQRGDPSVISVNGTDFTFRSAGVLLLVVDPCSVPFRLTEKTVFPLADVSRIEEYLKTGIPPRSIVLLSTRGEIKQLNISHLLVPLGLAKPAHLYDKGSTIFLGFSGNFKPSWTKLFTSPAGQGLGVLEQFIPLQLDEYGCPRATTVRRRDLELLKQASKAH
# Sequence of UniProt Q13286 (Q13286 whole entry, looked up): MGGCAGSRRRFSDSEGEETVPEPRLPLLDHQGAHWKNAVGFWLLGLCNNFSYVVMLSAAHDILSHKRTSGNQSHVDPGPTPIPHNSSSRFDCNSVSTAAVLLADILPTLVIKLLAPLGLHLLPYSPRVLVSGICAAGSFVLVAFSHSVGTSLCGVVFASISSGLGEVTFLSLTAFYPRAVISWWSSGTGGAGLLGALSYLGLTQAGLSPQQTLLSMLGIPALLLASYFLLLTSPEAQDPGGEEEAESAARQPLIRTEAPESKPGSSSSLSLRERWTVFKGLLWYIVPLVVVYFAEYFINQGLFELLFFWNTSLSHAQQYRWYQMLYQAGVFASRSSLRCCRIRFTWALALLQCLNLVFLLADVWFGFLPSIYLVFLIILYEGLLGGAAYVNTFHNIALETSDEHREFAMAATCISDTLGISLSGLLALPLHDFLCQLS
# Sequence of UniProt P55210 (P55210 whole entry, looked up): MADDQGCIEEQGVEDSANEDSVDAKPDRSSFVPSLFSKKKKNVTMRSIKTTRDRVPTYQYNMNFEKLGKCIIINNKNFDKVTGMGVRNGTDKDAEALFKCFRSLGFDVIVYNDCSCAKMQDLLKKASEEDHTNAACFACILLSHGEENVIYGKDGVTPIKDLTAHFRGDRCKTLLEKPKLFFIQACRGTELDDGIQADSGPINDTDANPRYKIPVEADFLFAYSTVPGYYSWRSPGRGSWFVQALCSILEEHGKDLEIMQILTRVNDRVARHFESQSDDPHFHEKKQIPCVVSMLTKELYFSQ
# Sequence of UniProt Q7Z4R8 (Q7Z4R8 whole entry, looked up): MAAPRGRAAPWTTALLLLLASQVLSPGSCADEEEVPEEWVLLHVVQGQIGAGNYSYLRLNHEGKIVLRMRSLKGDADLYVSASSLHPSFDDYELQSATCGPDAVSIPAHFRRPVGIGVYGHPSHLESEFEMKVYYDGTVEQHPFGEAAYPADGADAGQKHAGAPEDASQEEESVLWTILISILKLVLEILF
# Sequence of UniProt P46527 (P46527 whole entry, looked up): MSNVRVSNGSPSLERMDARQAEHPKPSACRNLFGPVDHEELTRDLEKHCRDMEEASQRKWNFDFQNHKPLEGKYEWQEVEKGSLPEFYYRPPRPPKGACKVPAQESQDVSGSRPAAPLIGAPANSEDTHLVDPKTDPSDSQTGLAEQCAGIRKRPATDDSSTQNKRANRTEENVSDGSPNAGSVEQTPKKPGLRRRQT
# Sequence of UniProt Q8N4S0 (Q8N4S0 whole entry, looked up): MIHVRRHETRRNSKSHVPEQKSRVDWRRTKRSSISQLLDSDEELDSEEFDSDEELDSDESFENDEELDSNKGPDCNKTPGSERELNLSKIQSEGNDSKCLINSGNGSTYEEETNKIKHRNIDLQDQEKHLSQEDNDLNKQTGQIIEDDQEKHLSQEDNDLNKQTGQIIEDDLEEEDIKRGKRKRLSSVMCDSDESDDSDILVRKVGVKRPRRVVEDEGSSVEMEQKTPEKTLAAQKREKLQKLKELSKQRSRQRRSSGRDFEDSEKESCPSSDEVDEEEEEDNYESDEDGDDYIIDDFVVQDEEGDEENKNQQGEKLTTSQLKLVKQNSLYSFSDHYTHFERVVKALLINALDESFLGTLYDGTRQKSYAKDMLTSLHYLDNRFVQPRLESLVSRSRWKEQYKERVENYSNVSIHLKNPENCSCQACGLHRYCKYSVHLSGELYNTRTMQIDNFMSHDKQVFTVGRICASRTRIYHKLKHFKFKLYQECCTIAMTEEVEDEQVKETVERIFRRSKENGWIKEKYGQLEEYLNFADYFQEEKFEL
# Sequence of UniProt Q9BSQ5 (Q9BSQ5 whole entry, looked up): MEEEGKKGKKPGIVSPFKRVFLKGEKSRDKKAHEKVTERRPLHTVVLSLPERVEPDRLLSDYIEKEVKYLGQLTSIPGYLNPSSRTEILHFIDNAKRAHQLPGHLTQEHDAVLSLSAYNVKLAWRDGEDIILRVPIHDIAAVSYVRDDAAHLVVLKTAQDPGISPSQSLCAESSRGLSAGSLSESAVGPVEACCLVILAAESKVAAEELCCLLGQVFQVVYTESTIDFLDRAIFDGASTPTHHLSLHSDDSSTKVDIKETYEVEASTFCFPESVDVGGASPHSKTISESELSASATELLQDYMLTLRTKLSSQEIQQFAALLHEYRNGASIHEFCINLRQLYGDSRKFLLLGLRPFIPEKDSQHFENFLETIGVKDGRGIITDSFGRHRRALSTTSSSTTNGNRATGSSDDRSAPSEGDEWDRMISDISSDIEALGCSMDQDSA
# Sequence of UniProt Q14677 (Q14677 whole entry, looked up): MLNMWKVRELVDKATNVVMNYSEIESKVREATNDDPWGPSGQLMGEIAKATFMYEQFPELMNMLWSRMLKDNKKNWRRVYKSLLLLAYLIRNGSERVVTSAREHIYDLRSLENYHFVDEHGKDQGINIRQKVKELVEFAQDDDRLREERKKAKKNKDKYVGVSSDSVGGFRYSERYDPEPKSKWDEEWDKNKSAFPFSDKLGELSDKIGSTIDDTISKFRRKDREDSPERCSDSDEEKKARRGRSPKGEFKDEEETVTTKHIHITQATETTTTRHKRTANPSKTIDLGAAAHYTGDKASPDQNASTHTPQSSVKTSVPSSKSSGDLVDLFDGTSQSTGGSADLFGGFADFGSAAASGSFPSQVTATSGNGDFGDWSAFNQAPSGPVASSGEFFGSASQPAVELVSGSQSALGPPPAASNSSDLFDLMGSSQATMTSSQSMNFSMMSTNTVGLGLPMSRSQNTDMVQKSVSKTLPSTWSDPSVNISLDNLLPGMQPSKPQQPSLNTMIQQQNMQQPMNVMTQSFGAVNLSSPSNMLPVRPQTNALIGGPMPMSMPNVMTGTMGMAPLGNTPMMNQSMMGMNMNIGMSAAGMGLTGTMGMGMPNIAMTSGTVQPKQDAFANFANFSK
# Sequence of UniProt Q6UUV9 (Q6UUV9 whole entry, looked up): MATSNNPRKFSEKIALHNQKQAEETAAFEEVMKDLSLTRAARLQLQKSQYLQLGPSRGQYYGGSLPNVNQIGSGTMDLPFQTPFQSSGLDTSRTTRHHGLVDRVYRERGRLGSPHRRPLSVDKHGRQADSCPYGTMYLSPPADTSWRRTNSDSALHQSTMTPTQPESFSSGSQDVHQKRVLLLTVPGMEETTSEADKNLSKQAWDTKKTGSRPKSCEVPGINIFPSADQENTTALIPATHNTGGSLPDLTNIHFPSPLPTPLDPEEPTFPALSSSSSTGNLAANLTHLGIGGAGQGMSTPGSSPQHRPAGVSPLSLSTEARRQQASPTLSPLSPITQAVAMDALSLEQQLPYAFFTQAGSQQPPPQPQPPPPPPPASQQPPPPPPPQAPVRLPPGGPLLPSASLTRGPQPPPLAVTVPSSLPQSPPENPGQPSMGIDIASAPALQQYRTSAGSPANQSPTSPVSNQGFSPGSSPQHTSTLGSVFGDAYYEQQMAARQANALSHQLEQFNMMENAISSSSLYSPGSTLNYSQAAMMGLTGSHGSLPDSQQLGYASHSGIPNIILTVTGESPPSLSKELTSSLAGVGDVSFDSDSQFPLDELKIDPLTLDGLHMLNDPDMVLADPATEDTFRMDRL
# Sequence of UniProt O75956 (O75956 whole entry, looked up): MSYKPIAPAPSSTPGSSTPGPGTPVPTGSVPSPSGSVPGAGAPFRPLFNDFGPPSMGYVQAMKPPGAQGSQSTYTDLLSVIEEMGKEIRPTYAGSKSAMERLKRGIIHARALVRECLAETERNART
Target,log2 fold change [1],log2 fold change [2],log2 fold change [3],log2 fold change (entinostat),log2 fold change (vorinostat),log2 fold change [4],log2 fold change (citarinostat),log2 fold change (silmitasertib),log2 fold change [5],log2 fold change [6],log2 fold change (entospletinib)
CRMP1 isoform 2 (UniProt Q14194),-0.121,0,-0.099,-0.055,0.193,–,–,–,–,–,–
CDK4 (UniProt P11802),0.015,-0.293,0.02,-0.006,–,-0.074,0.076,0.193,0.184,0.005,-0.069
COX17 (UniProt Q14061),-0.002,0.017,0.052,0.048,-0.077,-0.088,–,0.119,-0.141,–,–
CORO2A (UniProt Q92828),0.069,-0.027,-0.085,-0.061,0.027,-0.287 (active),-0.114,-0.019,–,-0.212,0.078
CNDP2 (UniProt Q96KP4),-0.013,-0.035,0.01,-0.015,-0.015,-0.052,0.023,-0.065,-0.005,0.001,0.03
CDKN1B (UniProt P46527),-0.154,0.178,-0.177,0.046,-0.01,0.017,–,-0.072,-0.01,–,–
CCDC57 (UniProt Q2TAC2),-0.025,–,-0.04,-0.031,–,-0.014,0.008,-0.038,-0.002,-0.11,-0.044
CCDC82 (UniProt Q8N4S0),–,-0.083,-0.063,–,–,-0.146,0.023,0.047,-0.169,0.046,0.021
CDK2AP2 (UniProt O75956),–,-0.05,–,–,–,0.14,0.009,-0.094,-0.062,-0.1,0.101
CASK (UniProt O14936),–,0.026,–,–,–,–,–,–,–,–,–
CRTC3 (UniProt Q6UUV7),-0.754 (active),–,0.001,0.057,–,-0.007,–,0.098,0.025,–,–
CA1 (UniProt E5RIF9),–,–,-0.029,–,–,–,–,–,-0.026,–,–
CLINT1 (UniProt Q14677),–,0.001,0.034,–,–,0.037,-0.146,0.021,0.058,0.062,0.16
CD68 (UniProt P34810),0.039,–,–,-0.33,–,-0.106,–,0.07,–,–,–
CEBPZOS (UniProt A8MTT3),–,0.022,0.028,–,-0.03,-0.124,-0.011,0.018,–,-0.056,0.203
CRLS1 (UniProt Q9UJA2),0.323 (active),–,0.06,0.151,-0.005,0.027,0.012,0.017,–,-0.051,-0.036
C5orf30 (UniProt Q96GV9),–,-0.191,–,–,–,–,–,–,-0.051,–,–
CD84 (UniProt Q9UIB8),-0.182,-0.036,–,0.234,–,–,–,–,0.084,–,–
CREB3L2 (UniProt Q70SY1),–,-0.102,0.035,–,–,-0.074,–,0.023,-0.076,–,–
CNOT4 isoform 9 (UniProt O95628),–,-0.115,0.11,–,-0.003,-0.077,-0.038,0.024,–,0.178,0.02
CNRIP1 (UniProt Q96F85),–,–,–,–,–,0.258,–,-0.13,0.738 (active),–,–

Target,log2 fold change [1],log2 fold change [2],log2 fold change [3],log2 fold change (entinostat),log2 fold change (vorinostat),log2 fold change [4],log2 fold change (citarinostat),log2 fold change (silmitasertib),log2 fold change [5],log2 fold change [6],log2 fold change (entospletinib)
CLCN5 isoform 2 (UniProt P51795),–,–,0.004,–,0.062,–,0.045,–,–,-0.114,-0.014
C6orf120 (UniProt Q7Z4R8),0.068,–,-0.018,0.083,–,–,0.031,–,–,-0.141,-0.013
CFAP47 (UniProt Q6ZTR5),–,0.022,-0.024,–,–,–,-0.042,–,-0.025,-0.008,-0.052
CCM2 isoform 2 (UniProt Q9BSQ5),-0.103,–,-0.067,0.326 (active),-0.038,-0.09,-0.073,0.048,-0.136,0.069,-0.019
CCNL1 (UniProt Q9UK58),–,–,–,–,–,-0.224,–,-0.173,–,–,–
CARD9 (UniProt Q9H257),–,0.37,–,–,–,–,–,–,–,–,–
CEMIP2 (UniProt Q9UHN6),–,0.072,-0.072,–,0.038,-0.243,0.124,0.057,0.034,-0.078,0.04
CAD (UniProt H7BZB3),–,0.124,–,–,–,–,–,–,–,–,–
COMMD3-BMI1 (UniProt R4GMX3),0.003,0.076,–,-0.062,0.109,–,–,–,-0.012,–,–
CS (UniProt F8VU34),–,–,–,–,–,–,-0.298,–,–,-0.393,0.063
CKS2 (UniProt P33552),–,-0.021,–,–,0.28,-0.039,-0.092,0.065,–,-0.071,0.04
CASP7 isoform 3 (UniProt P55210),–,–,–,–,0.044,–,-0.058,–,-0.048,0.021,0
CSNK1A1 isoform 3 (UniProt P48729),–,–,–,–,–,-0.204,–,0,–,–,–
CLASP2 (UniProt O75122),–,-0.049,–,–,–,0.046,0.143,0.083,–,0.08,-0.003
"CCDC187, A0A1W2PQX5",–,-0.147,–,–,-0.042,–,–,–,-0.048,–,–
CRTC1 isoform 2 (UniProt Q6UUV9),-0.132,-0.151,0.01,0.044,0.012,–,–,–,-0.371,–,–
CLN3 (UniProt Q13286),–,–,-0.124,–,–,-0.112,0.042,0.025,0.072,-0.033,0.065
COMMD1 (UniProt Q8N668),-0.043,–,-0.069,0.008,-0.032,0.051,0.039,-0.021,-0.018,-0.065,-0.013
CCND3 (UniProt P30281),–,-0.204,0.184,–,0.048,-0.001,0,0.28,0.069,0.183,-0.154
CCDC167 (UniProt Q9P0B6),0.014,–,–,0.031,0.008,0.046,-0.014,0.135,0.038,0.009,0.034
CFAP58 (UniProt Q5T655),–,–,–,–,0.018,0.028,-0.357,-0.008,–,0.392,-1.11 (active)

# Source: the supplement of paper PMC10849652
